{"source": "PubChem BioAssay AID2551", "about": "(National Center for Advancing Translational Sciences (NCATS), 2010)", "note": "Screen size: about 310,000 compounds; about 17,000 (5.5%) were called active. Not shown: some 11% with an inconclusive outcome. What follows is part of a selection rich in actives, with near analogues and random picks from the rest. Unmarked numbers belong to inactive results. The call rests on the fitted dose curve; in most records, active means well fitted inhibition curve with a large enough effect; inconclusive means small, poorly fitted or top-dose-only effect, or effect the other way; inactive means no such curve, though single readings can be large or run the other way. On the % scale 0 is the no-effect control and ±100 the full control effect; potency means the concentration at half of the fitted maximal effect.", "data": [{"target": "Nuclear receptor ROR-gamma (Mus musculus) (UniProt P51450)", "sequence (P51450 whole entry, looked up, the tested form may be a part)": "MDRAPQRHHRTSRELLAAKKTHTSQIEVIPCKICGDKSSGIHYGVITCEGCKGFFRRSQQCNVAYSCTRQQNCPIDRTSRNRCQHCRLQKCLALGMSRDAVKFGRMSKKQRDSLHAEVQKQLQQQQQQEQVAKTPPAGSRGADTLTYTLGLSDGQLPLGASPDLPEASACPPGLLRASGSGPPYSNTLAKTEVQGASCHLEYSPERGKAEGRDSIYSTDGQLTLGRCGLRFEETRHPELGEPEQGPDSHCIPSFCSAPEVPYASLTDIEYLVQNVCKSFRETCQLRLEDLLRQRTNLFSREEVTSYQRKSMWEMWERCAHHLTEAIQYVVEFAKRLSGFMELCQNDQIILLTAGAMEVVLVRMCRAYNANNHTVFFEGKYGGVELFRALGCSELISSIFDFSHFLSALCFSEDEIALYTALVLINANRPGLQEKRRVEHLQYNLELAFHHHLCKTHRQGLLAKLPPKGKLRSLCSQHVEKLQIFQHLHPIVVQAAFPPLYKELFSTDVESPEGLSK", "assay": "qHTS for inhibitors of ROR gamma transcriptional activity; further: nearly all actives have a fitted effect of over 60% in size", "details": "Drosophila S2 Gal4-RORgamma UAS-luciferase reporter, 20 h; series mostly up to 53.6 µM; activity change, negative = inhibition: at the top concentration", "in_short": "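Read-out: Photinus luciferase luminescence; inhibitors lower reporter signal. Insect Schneider cells with Gal4-ROR gamma fusion under metallothionein promoter, UAS reporter; 700 uM final copper sulfate induction, 20 hr, ambient temperature.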", "units": {"activity change, negative = inhibition": "%"}, "values": [{"compound": "CC(C)CC(=O)c1c[nH]c(C(=O)NCc2ccccc2)c1", "activity change, negative = inhibition": 3.37}, {"compound": "COc1ccc(N2CCN(C(=O)[C@@H](NC(=O)c3cc(OC)cc(OC)c3)C(C)C)CC2)cc1", "activity change, negative = inhibition": -4.96}, {"compound": "CC(C)(O)C(=O)NN(C(=O)c1ccccc1)c1cccc(Br)c1", "activity change, negative = inhibition": 0.311}, {"compound": "O=C(/C=C/c1ccc2c(c1)OCO2)NCc1cn2cc(Cl)ccc2n1", "activity change, negative = inhibition": -15.5}, {"compound": "CN(Cc1ccccc1)C(=O)c1cccc(C(=O)N(C)Cc2ccccc2)c1", "activity change, negative = inhibition": -14.3}, {"compound": "O=C(NNC(=S)NCc1ccccc1)c1ccc(OC(F)F)cc1", "activity change, negative = inhibition": -25.4}, {"compound": "COc1ccc(CCn2c(=N)c(C(=O)NCC3CCCO3)cc3c(=O)n4cccc(C)c4nc32)cc1OC", "note": "(centres undefined)", "activity change, negative = inhibition": -28}, {"compound": "COc1ccccc1-c1nnc(SCC(=O)Nc2ccccc2)o1", "activity change, negative = inhibition": -0.697}, {"compound": "COc1cccc(/C=C/c2ccc3ccccc3n2)c1OC(C)=O", "Potency": "2 µM (active)"}, {"compound": "CC1CC(C)CN(C(=O)CCNC(=O)Cn2cnc3ccccc3c2=O)C1", "note": "(centres undefined)", "activity change, negative = inhibition": 19}, {"compound": "Cc1sc2nc(SCCO)n(-c3ccccc3)c(=O)c2c1C", "activity change, negative = inhibition": 16.7}, {"compound": "COc1ccc(S(=O)(=O)N2CCC(C(=O)NCc3ccco3)CC2)cc1C", "activity change, negative = inhibition": -9.61}, {"compound": "COC(=O)c1c(NC(=O)C2CC(C)=C(C)CC2C(=O)O)sc2c1CCCCC2", "note": "(centres undefined)", "activity change, negative = inhibition": 36.4}, {"compound": "CCOc1cc(/C=N/Nc2cc(C)nc3ccc(C)cc23)ccc1O", "activity change, negative = inhibition": -24.7}, {"compound": "CCC(C)Sc1nc2c(cnn2-c2ccc(F)cc2)c(=O)[nH]1", "note": "(centres undefined)", "activity change, negative = inhibition": -3.01}, {"compound": "Cc1cc(C(=O)N/N=C/c2cc([N+](=O)[O-])cc(C)c2O)n[nH]1", "Potency": "10 µM (active)"}, {"compound": "COc1ccc(Cc2nc3ccc(C(=O)N4CCC(N(C)C)C4)cc3o2)cc1", "note": "(centres undefined)", "activity change, negative = inhibition": 6.86}, {"compound": "O=C(Nc1cccnc1Cl)c1cc(-c2ccccc2O)on1", "activity change, negative = inhibition": 23.6}, {"compound": "Cc1cc(NC(=O)c2ccco2)c(=O)n(Cc2c(F)cccc2Cl)c1", "activity change, negative = inhibition": 6.19}, {"compound": "Cc1ccc(NC(=O)c2cc(-c3ccccc3O)n[nH]2)cc1C", "activity change, negative = inhibition": -21.9}, {"compound": "CCC(C)c1ccccc1NC(=O)CN(C)CC(=O)Nc1ccccc1SC", "note": "(centres undefined)", "Potency": "15.8 µM (active)"}, {"compound": "O=C(CSCc1ccccc1Cl)NNC(=O)c1ccccc1", "activity change, negative = inhibition": 8.21}, {"compound": "COc1cccc(C2c3[nH]c4ccccc4c3CCN2Cc2cccc(C)n2)c1", "note": "(centres undefined)", "Potency": "12.6 µM (active)"}, {"compound": "CCCCCC(=O)NC(=S)NNC(=O)c1ccc([N+](=O)[O-])cc1", "Potency": "14.1 µM (active)"}, {"compound": "Cc1nn2c(NCCN(C)C)c3c(nc2c1-c1ccccc1)CCC3", "Potency": "0.141 µM (active)"}, {"compound": "O=C(c1cc2ccccc2o1)N1CCN(c2cccc(C(F)(F)F)c2)CC1", "activity change, negative = inhibition": 33.7}, {"compound": "COc1ccc(C2=NS(=O)(=O)N(C)C(C(=O)N3CCCCC3)=C2)cc1", "activity change, negative = inhibition": 15}, {"compound": "Cc1ccc(Nc2nc(-c3sc(NC(=O)c4ccccc4)nc3C)cs2)cc1", "activity change, negative = inhibition": -23.5}, {"compound": "COc1ccc(/C=N/Nc2nc3ccccc3c(=O)[nH]2)cc1", "Potency": "11.2 µM (active)"}, {"compound": "CCCc1cc(-c2n[nH]c(=S)n2Cc2ccccc2)cs1", "Potency": "4.47 µM (active)"}, {"compound": "COc1ccc(C(C(=O)NCC2CCCO2)N(C(=O)Cn2nnc3ccccc32)c2ccc(NC(C)=O)cc2)cc1OC", "note": "(centres undefined)", "activity change, negative = inhibition": -6.87}, {"compound": "Cc1ccc(NC2CCCN(C(=O)CCc3cn[nH]c3)C2)cc1C", "note": "(centres undefined)", "activity change, negative = inhibition": 14.3}, {"compound": "CCOc1cc(NC(=O)c2ccccn2)c(OCC)cc1NC(=O)c1ccc(OC)cc1", "activity change, negative = inhibition": -19.2}, {"compound": "CCN1CCN(CCNC(=O)c2ccc3c(c2)NC(=O)/C(=C\\c2ccc(OC)c(OC)c2)S3)CC1", "activity change, negative = inhibition": 0.716}, {"compound": "CC(=O)NS(=O)(=O)c1ccc(N/C(N)=N/c2nc(C)cc(C)n2)cc1", "activity change, negative = inhibition": -13.8}, {"compound": "CCOC(=O)C1CCCN(CCSc2ccc(C)cc2)C1", "note": "(centres undefined)", "activity change, negative = inhibition": -23}, {"compound": "O=S(=O)(NC1CCCC1)c1ccc(-n2cnnn2)cc1", "activity change, negative = inhibition": -26.9}, {"compound": "NC(N)=N/N=C/c1ccc(Cl)c([N+](=O)[O-])c1", "activity change, negative = inhibition": 2.73}, {"compound": "COc1ccc(-c2cn(-c3ccc(C)cc3)c(=O)n2CC(=O)Nc2ccc(OC)c(OC)c2)cc1", "activity change, negative = inhibition": 51}, {"compound": "CCC1=NN(C(=O)Cc2ccc([N+](=O)[O-])cc2)C(O)(c2ccc(Br)cc2)C1", "note": "(centres undefined)", "Potency": "11.2 µM (active)"}, {"compound": "Cc1ccc2sc(N(CCN(C)C)C(=O)/C=C/c3cccs3)nc2c1C", "activity change, negative = inhibition": -30.6}, {"compound": "O=C(CCCc1ccccc1)NCc1ccccc1", "activity change, negative = inhibition": 16.2}, {"compound": "COc1ccc(-c2nn(-c3ccccc3)cc2/C=N/Nc2ccccn2)cc1OC", "Potency": "7.08 µM (active)"}, {"compound": "CCN1CCN(C2CCCCC2NS(=O)(=O)c2ccc(Cl)cc2)CC1", "note": "(centres undefined)", "activity change, negative = inhibition": 10.5}, {"compound": "COc1ccc(S(=O)(=O)N2CCOCC2)cc1C(=O)NC1CCCCC1", "activity change, negative = inhibition": 13.7}, {"compound": "COc1ccccc1NC(=S)N1CCN(C(c2ccccc2)c2ccccc2)CC1", "Potency": "3.55 µM (active)"}, {"compound": "O=C(CC(O)(C(F)(F)F)C(F)(F)F)Nc1ccc(Cl)c(Cl)c1", "Potency": "5.01 µM (active)"}, {"compound": "COc1ccccc1CNC(=O)c1ccc(CS(=O)(=O)c2ccccc2)o1", "activity change, negative = inhibition": 28.3}, {"compound": "COc1ccc(C)cc1N(CC(=O)NC(C)c1ccccc1)S(C)(=O)=O", "note": "(centres undefined)", "activity change, negative = inhibition": 16.1}, {"compound": "C=Cn1cc[n+](CC(=O)c2ccc(OC)c(OC)c2)c1", "activity change, negative = inhibition": 0.691}, {"compound": "NS(=O)(=O)c1ccc(CCNC(=O)c2nc(CS(=O)(=O)c3ccc(Cl)cc3)no2)cc1", "activity change, negative = inhibition": 6.38}, {"compound": "O=C(/C=C/c1ccccc1[N+](=O)[O-])OC1CCCCC1=O", "note": "(centres undefined)", "activity change, negative = inhibition": 27.5}, {"compound": "Cn1c(=O)c2sccc2n(Cc2ccc(Br)cc2)c1=O", "activity change, negative = inhibition": 61.6}, {"compound": "O=C(C1CCN(Cc2ccc(Cl)cc2)CC1)N1CCN(Cc2ccc3c(c2)OCO3)CC1", "activity change, negative = inhibition": 35.5}]}]}
